PubChem BioAssay
Activity calls are given as the source filed them.

Assays:
[1] = system: Plasmodium falciparum Sir2 (PF13_0152, Sir2A); experiment: Plasmodium falciparum Sir2A binding compounds – biochemical, small-molecule microarray, 635 nm fluorescence, primary screen (AID 1098); details: fluorescence 635 nm, higher = more signal;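 note: score merges spot fluorescence intensity with its signal-to-noise ratio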
[2] = probe aDKK1 binding to arrayed compounds – biochemical, biotinylated probe, 635/667 nm fluorescence, primary screen (AID 1099); details: small-molecule microarray, higher = more signal;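 note: score merges 667nm spot fluorescence with signal to noise across triplicate slides; reference of the scale not given here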
[3] = probe aCHRDL2 binding to arrayed compounds – biochemical, biotinylated probe, 635/667 nm fluorescence, primary screen (AID 1100); details: small-molecule microarray, higher = more signal
[4] = change in splice reporter luminescence, either direction, cell-based, HEK293, spliceosome inhibition project, primary screen (AID 1101); details: HEK293 splicing luciferase reporter, 24 h, higher = more signal, called active from +8 up or from −8 down;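 note: HEK293 cells carrying a splicing-competent luciferase reporter gene; test concentration not given here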
[5] = target: Fibroblast growth factor 10 (Homo sapiens) (UniProt O15520); experiment: compounds binding fibroblast growth factor 10 – biochemical, small-molecule microarray, 635 nm fluorescence, primary screen (AID 1102); details: FGF10 binding, fluorescence 635 nm, higher = more signal
Chain of Fibroblast growth factor 10 (Homo sapiens) (O15520 whole entry, looked up): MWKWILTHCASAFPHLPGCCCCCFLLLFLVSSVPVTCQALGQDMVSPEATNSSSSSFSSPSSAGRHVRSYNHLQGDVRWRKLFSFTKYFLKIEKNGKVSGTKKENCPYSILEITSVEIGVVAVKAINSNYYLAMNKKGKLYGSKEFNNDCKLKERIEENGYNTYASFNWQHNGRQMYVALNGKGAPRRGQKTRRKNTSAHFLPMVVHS

[6] = system: glycogen synthase kinase-3 (GSK3A per assay name; protocol says GSK3B); experiment: compounds binding glycogen synthase kinase-3 – biochemical, small-molecule microarray, 635 nm fluorescence, GSK3A, primary screen (AID 1103); details: fluorescence 635 nm, higher = more signal; note: the record names both GSK3A and GSK3B
[7] = target: Epidermal growth factor receptor (Homo sapiens) (UniProt P00533); experiment: compounds binding epidermal growth factor receptor – biochemical, small-molecule microarray, 635 nm fluorescence, primary screen (AID 1104); details: EGFR binding, higher = more signal;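 note: score merges 667 nm emission intensity with spot signal to noise over triplicate slides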
Chain of Epidermal growth factor receptor (Homo sapiens) (P00533 whole entry, looked up): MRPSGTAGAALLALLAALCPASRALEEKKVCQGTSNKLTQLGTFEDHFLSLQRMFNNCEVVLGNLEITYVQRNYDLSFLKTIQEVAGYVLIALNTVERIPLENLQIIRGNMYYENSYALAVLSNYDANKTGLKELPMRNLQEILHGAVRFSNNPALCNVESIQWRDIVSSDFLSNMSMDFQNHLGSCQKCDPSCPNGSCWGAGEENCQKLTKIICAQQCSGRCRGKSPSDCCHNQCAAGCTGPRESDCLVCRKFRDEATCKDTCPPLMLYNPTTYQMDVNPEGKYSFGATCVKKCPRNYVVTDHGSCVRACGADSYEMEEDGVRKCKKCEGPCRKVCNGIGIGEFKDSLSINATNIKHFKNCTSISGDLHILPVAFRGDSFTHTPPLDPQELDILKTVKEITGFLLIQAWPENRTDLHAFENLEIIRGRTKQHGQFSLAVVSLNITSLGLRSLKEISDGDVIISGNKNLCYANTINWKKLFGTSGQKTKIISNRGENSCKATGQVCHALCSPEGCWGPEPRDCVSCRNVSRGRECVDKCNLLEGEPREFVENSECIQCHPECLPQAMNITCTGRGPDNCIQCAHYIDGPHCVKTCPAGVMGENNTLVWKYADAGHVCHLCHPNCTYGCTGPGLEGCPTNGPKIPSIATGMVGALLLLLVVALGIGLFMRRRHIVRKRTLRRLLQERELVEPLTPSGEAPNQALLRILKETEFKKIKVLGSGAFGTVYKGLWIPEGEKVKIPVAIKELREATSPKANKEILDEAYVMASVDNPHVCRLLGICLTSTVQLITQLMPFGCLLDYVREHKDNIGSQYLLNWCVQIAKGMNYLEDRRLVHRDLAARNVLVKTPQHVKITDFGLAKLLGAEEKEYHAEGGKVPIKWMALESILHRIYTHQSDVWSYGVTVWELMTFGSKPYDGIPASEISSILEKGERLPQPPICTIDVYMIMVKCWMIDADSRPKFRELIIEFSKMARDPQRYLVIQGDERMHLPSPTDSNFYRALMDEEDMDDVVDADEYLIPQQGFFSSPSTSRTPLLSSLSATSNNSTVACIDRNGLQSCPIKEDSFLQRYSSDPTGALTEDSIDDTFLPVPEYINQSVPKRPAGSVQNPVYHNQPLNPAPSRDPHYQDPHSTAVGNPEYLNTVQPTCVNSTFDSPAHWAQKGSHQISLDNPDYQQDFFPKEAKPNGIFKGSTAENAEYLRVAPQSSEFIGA

[8] = target: Follistatin-related protein 3 (Homo sapiens) (UniProt O95633); experiment: compounds binding follistatin-related protein 3 – biochemical, small-molecule microarray, 635 nm fluorescence, primary screen (AID 1105); details: FSTL3 binding, higher = more signal;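 note: score merges emission near 667 nm and signal to noise per printed spot across three slides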
Chain of Follistatin-related protein 3 (Homo sapiens) (O95633 whole entry, looked up): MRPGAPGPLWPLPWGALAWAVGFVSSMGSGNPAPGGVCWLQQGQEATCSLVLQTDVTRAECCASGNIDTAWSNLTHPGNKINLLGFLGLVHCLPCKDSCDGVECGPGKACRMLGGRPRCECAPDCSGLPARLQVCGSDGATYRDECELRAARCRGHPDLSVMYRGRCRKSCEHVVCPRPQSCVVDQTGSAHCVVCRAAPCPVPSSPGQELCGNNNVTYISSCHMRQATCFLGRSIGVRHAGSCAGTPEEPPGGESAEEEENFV

[9] = target: Dickkopf-related protein 1 (Homo sapiens) (UniProt O94907); experiment: small molecules binding DKK1 protein – biochemical, small-molecule microarray, 635 nm fluorescence scan, primary screen (AID 1106); details: higher = more signal;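 note: score merges emission near 667 nm with signal to noise over three replicate slides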
Chain of Dickkopf-related protein 1 (Homo sapiens) (O94907 whole entry, looked up): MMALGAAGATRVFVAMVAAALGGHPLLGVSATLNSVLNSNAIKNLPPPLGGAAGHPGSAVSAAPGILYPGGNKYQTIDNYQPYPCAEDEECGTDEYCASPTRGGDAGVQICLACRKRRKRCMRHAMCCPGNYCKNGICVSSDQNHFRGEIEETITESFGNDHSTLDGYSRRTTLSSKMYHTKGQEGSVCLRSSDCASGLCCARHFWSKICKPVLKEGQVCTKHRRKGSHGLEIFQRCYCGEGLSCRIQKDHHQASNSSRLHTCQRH

[10] = system: Inhibin beta A chain (activin A); experiment: small molecules binding activin A – biochemical, small-molecule microarray, 635 nm fluorescence scan, primary screen (AID 1107); details: INHBA, higher = more signal;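 note: mouse activin A protein probed at 4.33 µg/mL on printed slides; score merges bound-protein fluorescence near 667 nm with spot signal-to-noise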

SMILES | composite z-score [1] | composite z-score [2] | composite z-score [3] | z-score [4] | composite z-score [5] | composite z-score [6] | composite z-score [7] | composite z-score [8] | composite z-score [9] | composite z-score [10]
CN1C(=O)C2C=CC(C(O)c3cccn3C)N(Nc3ccc([N+](=O)[O-])cc3[N+](=O)[O-])C2C1=O (stereo not given) | 0.0859 | 0.821 | 0.897 | 1.15 (inactive) | 0.219 | -0.269 | -0.157 | -0.0164 | -0.31 | 1.12
NC(=O)NCC#Cc1ccc2c(c1)[C@]1(C(=O)N2)[C@H](C(=O)N2CCN(c3ncccn3)CC2)[C@H]2C(=O)O[C@H](c3ccccc3)[C@H](c3ccccc3)N2[C@@H]1c1ccc(O)cc1 | 0.615 | 0.287 | 0.208 | -0.534 (inactive) | 1.21 | -0.0752 | 0.755 | 1.41 | 0.704 | -0.131
C=CC[C@H](OC(=O)Nc1ccc(SC)cc1)c1ccc(O)c2ccccc12 | 0.731 | -0.0313 | 0.296 | -2.98 (inactive) | 0.972 | 1.29 | 0.961 | 1.08 | 0.778 | 0.932
CC(C)N1C(=O)c2ccccc2[C@@H](C(=O)NCCN2CCOCC2)[C@@H]1c1ccc(CO)cc1 | -0.256 | -0.005 | 0.917 | -0.141 (inactive) | -2.1 | -1.05 | -1.85 | -1.01 | -1.19 | -0.0564
COc1ccc(CCNC(=O)[C@@H]2c3ccccc3C(=O)N(C3CCCCC3)[C@H]2c2ccc(CO)cc2)cc1 | 1.35 | 0.0099 | 0.692 | 0.43 (inactive) | 0.542 | 0.32 | -0.227 | 0.0696 | -0.487 | 0.177
COc1cc(C(O)C2C=CC3C(=O)N(C)C(=O)C3N2Nc2ccccc2)cc(OC)c1OC (stereo not given) | 1.66 | 1.22 | 0.655 | -0.0318 (inactive) | 0.581 | 1.25 | -0.206 | 0.595 | -0.543 | 0.916
C=C[C@@H](OC)[C@H](OC(=O)Nc1ccc(OC)cc1)c1ccc(O)c(F)c1 | 1.52 | -0.515 | -0.54 | -0.653 (inactive) | -0.076 | -0.242 | -0.459 | -0.0891 | 0.171 | 1.07
CCCCCCCCCCC(O)C1C=CC2C(=O)N(c3ccccc3)C(=O)C2N1Nc1ccc(C#N)cc1 (stereo not given) | 0.905 | 0.44 | 1.09 | 1.08 (inactive) | 1.06 | 1.02 | 0.17 | 0.788 | -0.517 | 1.02
COc1ccc(C#Cc2ccc3c(c2)[C@]2(C(=O)N3)[C@H](C(=O)O)[C@H]3C(=O)O[C@H](c4ccccc4)[C@H](c4ccccc4)N3[C@@H]2c2ccc(O)cc2)cc1 | 1.52 | 0.734 | 0.681 | -0.264 (inactive) | -0.054 | -0.352 | -0.165 | -0.382 | -0.603 | 0.0045
C=CCNC(=O)[C@@H]1[C@H]2C(=O)O[C@H](c3ccccc3)[C@H](c3ccccc3)N2[C@H](c2ccccc2OCCO)[C@@]12C(=O)N(C(=O)OCCOC)c1ccc(C#CC3(O)CCCCCC3)cc12 | 1.17 | 0.0347 | 0.31 | -0.692 (inactive) | 0.87 | 1.3 | 0.598 | 1.36 | 0.579 | 1.13
CC[C@@H]1O[Si](C(C)C)(C(C)C)c2c1cc(-c1cc(C)c(OC)c(C)c1)nc2-c1ccc(Oc2ccccc2)cc1 | -0.551 | 0.825 | -0.0144 | -0.166 (inactive) | 0.0008 | -0.732 | -0.451 | -0.452 | -0.497 | 0.135
CCOC(=O)C[C@H]1[C@H](OC(=O)Cc2ccc3c(c2)OCO3)[C@@H](NC(=O)C2CCCCC2)c2cc(OCCCO)ccc2N1C(=O)c1ccccc1 | 0.0882 | -0.173 | -0.265 | -0.664 (inactive) | 0.27 | -0.0848 | 0.073 | 0.145 | 0.351 | 0.193
C=CCC(OC(C)=O)[C@@H]1[C@@H](N(Cc2cccc3ccccc23)C(=O)Cc2ccc(F)cc2)c2cc(OCCCO)ccc2N1C(=O)c1ccc2ccccc2c1 (stereo not given in full) | -0.246 | -0.469 | 0.0515 | -0.527 (inactive) | -0.134 | 0.0566 | 0.0199 | 0.565 | 0.301 | 1.24
COc1ccc([Si](C)(C)[C@@H]2[C@@H](CC(=O)N(CCO)Cc3ccccc3)O[C@]3(C(=O)N(Cc4cccc(N5CCCCC5=O)c4)c4ccccc43)[C@H]2C)cc1 | 1.16 | -0.0247 | 0.505 | -0.166 (inactive) | 0.883 | 0.1 | 0.242 | 0.84 | 0.419 | 0.493
[N-]=[N+]=Nc1ccccc1[C@H]1OC(c2ccc(OCCCO)cc2)=N[C@@]1(Cc1ccccc1)C(=O)NCCN1CCOCC1 | 1.59 | 1.34 | 1.29 | -1.01 (inactive) | 1.3 | 1.28 | 0.81 | 1.37 | 0.196 | 1.13
CCOC(=O)C[C@H]1[C@H](OC(=O)Cc2ccc3c(c2)OCO3)[C@@H](NC(=O)c2ccc3ccccc3n2)c2cc(OCCCO)ccc2N1C(=O)c1ccc2ccccc2n1 | 0.138 | 0.0134 | -0.0731 | -1.63 (inactive) | 0.813 | 0.495 | 0.267 | 0.492 | 0.483 | 0.265
CO[C@H]1O[C@H](CO)[C@@H](OC(=O)Nc2ccc3c(c2)OCO3)[C@H](OC(=O)Nc2ccc3c(c2)OCO3)[C@@H]1OC(=O)Nc1ccc2c(c1)OCO2 | 1.33 | 0.203 | 0.195 | -0.714 (inactive) | 1.39 | 1.23 | 0.273 | 1.41 | 0.378 | 0.762
O=C1OCCC/C=C\[C@H]2OC34C=CCN(c5ccc6ccccc6c5)C(=O)[C@H]3N(CCO)C(=O)[C@@H]4C12 (stereo not given in full) | 1.32 | -0.416 | 0.256 | -1.07 (inactive) | -0.654 | -0.785 | -1.83 | -1.59 | -1.09 | 0.0621
[N-]=[N+]=Nc1ccccc1C[C@@]1(C(=O)N2CCOCC2)N=C(c2ccc(OCCCO)cc2)O[C@@H]1c1ccccc1 | 0.816 | 1.46 | 0.59 | -0.818 (inactive) | 1.36 | 1.31 | 0.577 | 1.25 | -0.0771 | -0.431
C[C@@H]1NC(=O)[C@@H](Cc2ccccc2)NC(=O)[C@@]23C(=O)N[C@@H](Cc4ccccc4)C2[C@H](C)[C@@]2(C)O[C@H]2C3/C=C/C/C=C\CNC1=O (stereo not given in full) | 1.02 | -0.259 | -0.17 | 0.138 (inactive) | -0.2 | -0.769 | -0.318 | 0.119 | 0.0252 | 1.16
CCOC(=O)C[C@H]1[C@H](OC(=O)Cc2ccc3c(c2)OCO3)[C@@H](NC(=O)c2ccc3ccccc3n2)c2cc(OCCCO)ccc2N1C(=O)c1ccccc1 | 0.153 | 0.0565 | -0.33 | -0.149 (inactive) | 0.445 | 0.0897 | 0.0654 | 0.73 | 0.283 | 0.696
CC(C)C(O)C1C=CC2C(=O)N(c3ccccc3)C(=O)C2N1Nc1ccccc1 (stereo not given) | 1.06 | 0.584 | 0.432 | -0.307 (inactive) | 1.22 | 0.0942 | 0.34 | 1.41 | -0.0988 | 0.326
